KB-3-1 tox: qHTS assay for MDR1-selective chemotherapeutics: Primary screen using the parental adenocarcinoma cell KB-3-1 | KB-3-1 viability, CellTiter-Glo ATP luminescence, 72 h | Potency, µM (series often up to 46.1 µM), hits mostly cytotoxic | actives 1.4% (n = 400,000) | AID 1347075, 2019; also: potency is read from the fitted curve at half-maximal effect; nearly all actives have a fitted effect of over 60% in size
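Luminescent ATP read-out (CellTiter-Glo) measures survival of drug-naive KB-3-1 cells after 72 h compound exposure at 37 °C. Titration series was screened from lowest to highest concentration, with DMSO vehicle plates as background controls.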
HT1080 IDH1KD tx: qHTS for induction of synthetic lethality in tumor cells producing 2HG: qHTS for the HT-1080-IDH1KD cell line; AID 686971, 2013; HT-1080 IDH1 knockdown viability, ATP luminescence, 48 h; actives 2% (n = 360,000); Potency, µM (titrated, usually from 46.1 µM), for inactives: at the top dose activity, negative = toxicity, most hits filed as cytotoxic;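 also: potency is read from the fitted curve at half-maximal effect; 0% = DMSO wells and -100% = cell-free medium wells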
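IDH1KD HT-1080 cells, 750/well, RPMI + 5% FBS; compound pinned after 2 h settling; 48 h, 37 °C; CellTiter-Glo luminescence; % activity normalised to DMSO and no-cell wells; curves fitted, classed by r2 and efficacy.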
IL1B secr inh: qHTS for Inhibitors of Inflammasome Signaling: IL-1-beta AlphaLISA Primary Screen | THP-1 LPS/ATP IL-1B secretion, AlphaLISA, 16 h; active compounds read low | actives 4.7% (n = 360,000) | activity change, % at 57.5 µM; in the data active = activity change below about -50%; inconclusive = mostly about -30% to -49%
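Secreted IL-1B measured by AlphaLISA bead assay after 16 h compound exposure of THP-1 cells; compounds (final up to 57.5 uM) added 1 h before LPS (250 ng/mL) and ATP (1.25 mM) stimulation; lower signal means less secretion.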
KB-V1 cytotox: qHTS assay for MDR1-selective chemotherapeutics: Primary screen using the drug-selected MDR subline cells KB-V1; KB-V1 MDR cells viability, CellTiter-Glo, 72 h; Potency, µM (series often up to 46.1 µM), hits mostly cytotoxic; actives 3.4% (n = 400,000); also: potency is read from the fitted curve at half-maximal effect; nearly all actives have a fitted effect of over 60% in size
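Cytotoxicity via CellTiter-Glo luminescence after 72 h compound exposure at 37 degrees C. Cells: drug-selected KB-V1 line, DMEM phenol-red free plus 10% FBS. Compounds tested at multiple concentrations; normalized data fitted to concentration-effect curves.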
HT1080-NT tox: qHTS for induction of synthetic lethality in tumor cells producing 2HG: qHTS for the HT-1080-NT fibrosarcoma cell line. HT-1080-NT fibrosarcoma viability, CellTiter-Glo ATP luminescence, 48 h. Potency, µM (series often up to 46.1 µM), inactives show at the highest dose activity, negative = less viability, usual class: cytotoxic. actives 1.6% (n = 360,000). AID 686970, 2013;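 also: NT is the 2HG producing partner of a matched IDH1 knockdown line; potency is read from the fitted curve at half-maximal effect; 0% = DMSO-treated cells and -100% = media-only wells without cells; nearly all actives have a fitted effect of over 55% in size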
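Luminescent CellTiter-Glo readout after 48 hours of compound exposure at 37 degrees C defined viability of HT-1080-NT cells. Activity was normalized to DMSO wells and cell-free media wells; concentration-response curves were fitted and assigned curve classes.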
Starred values were filed as active, the others as inactive; i = inactive; ? = inconclusive; · = no result given; ! = not active in a repeat; [ ] = remark or other dose. The list is not random: actives were taken first. Their share in the collection is about 8.8%. Unless noted, calls follow the shape of the dose curve; as a rule, active = well fitted curve in the direction sought with a large enough effect; inconclusive = small, poorly fitted or top-dose-only effect, or another doubt; inactive = no such curve, though single readings can be large; an effect the other way counts as inactive or inconclusive. Unless noted, % is scaled to controls: 0 for no effect and ±100 for the full control effect.

SMILES	KB-3-1 tox	HT1080 IDH1KD tx	IL1B secr inh	KB-V1 cytotox	HT1080-NT tox
COc1ccc(OC)c2c1C(=O)C(Cl)=C(Cl)C2=O	5.8µM*	3.3µM*	-117*	5.2µM*	?
Cc1ccc2nsnc2c1NC(=O)c1ccc(-c2cc(Cl)ccc2Cl)o1	?	-27%	-2	?	16µM*
C=CCNC(=O)c1ccc(-n2cccc2)cc1	i	20%	-6	i	16%
CC(=O)Nc1ccc(N2C(C(C)=O)=NN(c3ccccc3)C2c2cccs2)cc1 (configuration not stated)	i	?	-2	?	-6%
CNC(=S)N/N=C/c1cccc(OCc2ccccc2F)c1	?	-15%	-6	?	?
COc1ccc(C(=O)Nc2ccnn2C2CCN(C(=O)c3cc(C)on3)CC2)cc1	i	3%	-2	i	0%
CCCS(=O)(=O)c1nc(C)cc(C)c1S(C)(=O)=O	i	2%	31	i	6%
O=C(NC(=S)N(Cc1ccccc1)c1ccccn1)C1CC1	i	-3%	13	i	4%
Cc1nn(CCCC(=O)NCc2ccc(Cl)cc2)c(C)c1[N+](=O)[O-]	i	9%	-24	23µM*	0%
O=S(=O)(c1ccccc1)N(Cc1nc(-c2ccccc2)no1)C1CCCCC1	26µM*	-1%[9.24 µM]	-8	10µM*	-9%
Cc1cc(-n2c(C)cc(C(=O)CCl)c2C)no1	?	7.3µM*	-102*	?	5.8µM*
O=C(CSc1nc2nc(-c3cccs3)cc(C(F)(F)F)c2c(=O)[nH]1)Nc1c(F)c(F)c(F)c(F)c1F	?	-11%	-8	i	12µM*
COC(=O)C=C1CCC2C3CCC4=CC(=O)C(Br)CC4(C)C3C(=O)CC12C (configuration not stated)	?	-15%	-95*	?	-11%
CN(C)c1ccc(CN(C(=O)C2COc3ccccc3O2)C2CCS(=O)(=O)C2)cc1 (configuration not stated)	i	-6%	0	18µM*	2%
CCCCN1C(=O)c2ccc(C(=O)Nc3ccc(C)c(S(=O)(=O)N(C)C)c3)cc2C1=O	?	-12%	-9	12µM*	-12%
COC(=O)c1nn(Cc2ccccc2)c(=O)c2ccccc12	i	21%	29	16µM*	5%
CSCC(C)N1CCC(CO)(CCCc2ccccc2)CC1 (configuration not stated)	i	-2%	9	i	-16%
O=C(NC(c1ccc(-c2ccccc2)cc1)c1cnccn1)C1CCN(Cc2ccc3c(c2)OCO3)CC1 (configuration not stated)	?	10µM*	-26	?	13µM*
CCN1C[C@@H]2[C@@H]3C(=O)N(C)C(=O)[C@@H]3[C@](Cc3ccccc3)(C1=O)N2C(=O)c1ccc(Br)cc1	i	12%	12	?	16%
Cc1ccccc1Oc1cc(NC(=O)CCCn2nc(C)c([N+](=O)[O-])c2C)cc([N+](=O)[O-])c1	i	-11%	-56*	3.3µM*	-2%
NC(Cc1ccc(Cl)cc1)c1csc(Nc2ccc(C(=O)c3ccccc3)cc2)n1 (configuration not stated)	?	?	0	?	?
CCOC(=O)N1CCC(N2Cc3cccc(C(=O)Nc4ccc(CC)cc4)c3C2=O)CC1	?	-15%	-70*	?	-12%
COc1cccc(S(=O)(=O)N2CCN(c3nc(-c4cccs4)nc4ccccc34)CC2)c1	·	0%	·	·	11%
COc1cc(C(=O)N/N=C/c2ccc3c(c2)c2ccccc2n3C)ccc1O	?	?	i	?	?
Cc1ccc(S(=O)(=O)N2CCCC2CNC(=O)c2ccc(F)c(F)c2)cc1 (configuration not stated)	i	-3%	-6	?	7%
SMILES	KB-3-1 tox	HT1080 IDH1KD tx	IL1B secr inh	KB-V1 cytotox	HT1080-NT tox
CCCC(=O)N1CCC1(C)C(=O)NS(=O)(=O)c1cccc(C)c1 (configuration not stated)	i	30%	34	i	11%
CCCCCc1ccc(CC(=O)N2CCOCC2)cc1	i	0%	45	i	5%
COc1cc(OC)c(C=NNC(=S)NC23CC4CC(CC(C4)C2)C3)c(OC)c1	i	0%	12	5.2µM*	-6%
C/C(=N/NS(=O)(=O)c1ccc(Cl)cc1)c1cccc(NC(=O)c2ccc(Cl)cc2Cl)c1	?	-20%	-9	i	-19%
O=C(O)c1ccc(C2Nc3ccccc3C(=O)N2Cc2ccccc2)cc1 (configuration not stated)	i	32%	8	i	19%
O=C(CCS(=O)(=O)c1ccccc1)Nc1nc(-c2cccs2)cs1	i	-16%	-74*	23µM*	-10%
CC1(C(=O)NS(=O)(=O)c2cccc(F)c2)CCN1C(=O)c1cccc(F)c1 (configuration not stated)	i	4%	11	i	6%
CCc1nc2c(OCCOc3ccc(F)cc3)cccn2c1N(C)C(=O)c1ccc(OC)cc1	i	8%	-24	i	-9%
N#CCSc1nc2ccccc2o1	i	6%	-2	?	-1%
COc1ccccc1CN1C(=O)CN(C2CCCC2)C(=O)C1c1ccc(F)cc1 (configuration not stated)	i	-16%	-14	3.7µM*	6%
ClCc1nnc(-c2ccccc2)o1	i	-6%	-88*	i	-29%
Cc1cccn2c(=O)c3cc(C(=O)NCc4ccco4)c(=N)n(C4CCCCC4)c3nc12	i	?	-98*	?	?
O=C(Nc1cccc(NC(=O)c2ccccc2Cl)c1)c1ccc([N+](=O)[O-])o1	?	9.2µM*	-106*	?	?
COc1ccc(NC(=O)Nc2ccc(C(=O)N3CCOCC3)cc2)cc1	i	5%	7	i	7%
CCSC1=N/C(=C\c2cccnc2)C(=O)N1c1ccccc1	i	1%	-3	18µM*	8%
O=c1[nH]c2ccc(Cl)cc2c(-c2ccccc2)c1N1CCN(c2ccccn2)CC1	i	3%	19	13µM*	0%
CCCCNC(=O)CNC(=S)N(Cc1ccccc1F)C1CCCCC1	i	-20%	-24	?	-5%
CCOc1cccc(C2C=C(c3ccc4c(c3)OCO4)NC(c3ccc(Br)cc3)N2)c1O (configuration not stated)	?	·	·	i	·
COc1cc(C(=O)OCC(=O)Nc2ccccc2)cc2c1OCCO2	i	1%	-10	i	2%
COC(=O)C1=C(C)NC(=O)CC1c1cc(Br)ccc1F (configuration not stated)	i	-2%	7	?	-2%
